In PubChem BioAssay:
Active and inactive are the calls of the source.

Legend:
[1] = test system: PRMT1 (protein arginine N-methyltransferase 1); test: PRMT1 binders on small-molecule microarrays, primary screen, biochemical, small-molecule microarray, 635 nm fluorescence (AID 1088); settings: small-molecule microarray binding, higher = more signal;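 note: binding of Prmt1 protein to compounds spotted on small-molecule microarray slides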
[2] = yeast growth modulation, basal conditions, primary screen, YJM789 clinical isolate, OD600, 24 h (AID 1089);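 note: growth of clinical yeast isolate S. cerevisiae YJM 789 seeded 1000 cells per well; test concentration not given here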; settings: S. cerevisiae YJM789 growth, higher = more signal, called active from +8 up or from −8 down
[3] = fission yeast growth modulation, primary screen, strain 972, OD600, 24 h, no modulator (AID 1090);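 note: basal condition with compound alone and no growth modifier present; test concentration not given here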; settings: S. pombe 972 growth, higher = more signal, called active from +8 up or from −8 down
[4] = S. cerevisiae growth modulation with rapamycin, primary screen, strain BY4716, OD600, 96 h (AID 1091); settings: higher = more signal, called active from +8 up or from −8 down; note: test concentration not given here
[5] = target: Torsin-1A-interacting protein 2 (Homo sapiens) (UniProt Q8NFQ8); test: LULL1 binders on small-molecule microarray, primary screen, cell lysate, human LULL1 lysate, 635/667 nm fluorescence (AID 1092); settings: hLULL1 lysate binding, 635 nm fluorescence, higher = more signal;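 note: probe is lysate of COS7 cells overexpressing human LULL1; score merges per-feature 667 nm fluorescence with signal-to-noise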
[6] = E. coli growth modulation, two-sided OD650, primary screen, E. coli filamentation project, strain DRC41, 24 h (AID 1093); settings: OD650, 24 h, higher = more signal, called active from +8 up or from −8 down;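 note: MC1000 strain lacking acrAB efflux and sulA so SOS filamentation is blocked; test concentration not given here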
[7] = small-molecule microarray binders of probe aLefty2, primary screen, biochemical, biotinylated probe, 635/667 nm fluorescence (AID 1094); settings: higher = more signal;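 note: score merges spot fluorescence near 667 nm with spot signal-to-noise ratio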
[8] = test system: Noggin (protein binding on small-molecule microarray); test: Noggin binders on small-molecule microarray, primary screen, biochemical, 635/667 nm fluorescence (AID 1095); settings: 635 nm fluorescence, higher = more signal;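 note: score merges 667 nm feature fluorescence with signal to noise over triplicate slides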
[9] = target: Neurogenic locus notch homolog protein 3 (Homo sapiens) (UniProt Q9UM47); test: NOTCH3 binders on small-molecule microarray, primary screen, biochemical, 635/667 nm fluorescence (AID 1096); settings: NOTCH3 binding, 635 nm fluorescence, higher = more signal
[10] = small-molecule microarray binders of probe aEGFR, primary screen, biochemical, biotinylated probe, 635/667 nm fluorescence (AID 1097); settings: higher = more signal;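 note: probe is a biotinylated anti-EGFR antibody binding compounds printed on slides; score combines fluorescence near 667 nm and signal to noise of each spot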

Neurogenic locus notch homolog protein 3 (Homo sapiens), sequence (Q9UM47 whole entry, looked up): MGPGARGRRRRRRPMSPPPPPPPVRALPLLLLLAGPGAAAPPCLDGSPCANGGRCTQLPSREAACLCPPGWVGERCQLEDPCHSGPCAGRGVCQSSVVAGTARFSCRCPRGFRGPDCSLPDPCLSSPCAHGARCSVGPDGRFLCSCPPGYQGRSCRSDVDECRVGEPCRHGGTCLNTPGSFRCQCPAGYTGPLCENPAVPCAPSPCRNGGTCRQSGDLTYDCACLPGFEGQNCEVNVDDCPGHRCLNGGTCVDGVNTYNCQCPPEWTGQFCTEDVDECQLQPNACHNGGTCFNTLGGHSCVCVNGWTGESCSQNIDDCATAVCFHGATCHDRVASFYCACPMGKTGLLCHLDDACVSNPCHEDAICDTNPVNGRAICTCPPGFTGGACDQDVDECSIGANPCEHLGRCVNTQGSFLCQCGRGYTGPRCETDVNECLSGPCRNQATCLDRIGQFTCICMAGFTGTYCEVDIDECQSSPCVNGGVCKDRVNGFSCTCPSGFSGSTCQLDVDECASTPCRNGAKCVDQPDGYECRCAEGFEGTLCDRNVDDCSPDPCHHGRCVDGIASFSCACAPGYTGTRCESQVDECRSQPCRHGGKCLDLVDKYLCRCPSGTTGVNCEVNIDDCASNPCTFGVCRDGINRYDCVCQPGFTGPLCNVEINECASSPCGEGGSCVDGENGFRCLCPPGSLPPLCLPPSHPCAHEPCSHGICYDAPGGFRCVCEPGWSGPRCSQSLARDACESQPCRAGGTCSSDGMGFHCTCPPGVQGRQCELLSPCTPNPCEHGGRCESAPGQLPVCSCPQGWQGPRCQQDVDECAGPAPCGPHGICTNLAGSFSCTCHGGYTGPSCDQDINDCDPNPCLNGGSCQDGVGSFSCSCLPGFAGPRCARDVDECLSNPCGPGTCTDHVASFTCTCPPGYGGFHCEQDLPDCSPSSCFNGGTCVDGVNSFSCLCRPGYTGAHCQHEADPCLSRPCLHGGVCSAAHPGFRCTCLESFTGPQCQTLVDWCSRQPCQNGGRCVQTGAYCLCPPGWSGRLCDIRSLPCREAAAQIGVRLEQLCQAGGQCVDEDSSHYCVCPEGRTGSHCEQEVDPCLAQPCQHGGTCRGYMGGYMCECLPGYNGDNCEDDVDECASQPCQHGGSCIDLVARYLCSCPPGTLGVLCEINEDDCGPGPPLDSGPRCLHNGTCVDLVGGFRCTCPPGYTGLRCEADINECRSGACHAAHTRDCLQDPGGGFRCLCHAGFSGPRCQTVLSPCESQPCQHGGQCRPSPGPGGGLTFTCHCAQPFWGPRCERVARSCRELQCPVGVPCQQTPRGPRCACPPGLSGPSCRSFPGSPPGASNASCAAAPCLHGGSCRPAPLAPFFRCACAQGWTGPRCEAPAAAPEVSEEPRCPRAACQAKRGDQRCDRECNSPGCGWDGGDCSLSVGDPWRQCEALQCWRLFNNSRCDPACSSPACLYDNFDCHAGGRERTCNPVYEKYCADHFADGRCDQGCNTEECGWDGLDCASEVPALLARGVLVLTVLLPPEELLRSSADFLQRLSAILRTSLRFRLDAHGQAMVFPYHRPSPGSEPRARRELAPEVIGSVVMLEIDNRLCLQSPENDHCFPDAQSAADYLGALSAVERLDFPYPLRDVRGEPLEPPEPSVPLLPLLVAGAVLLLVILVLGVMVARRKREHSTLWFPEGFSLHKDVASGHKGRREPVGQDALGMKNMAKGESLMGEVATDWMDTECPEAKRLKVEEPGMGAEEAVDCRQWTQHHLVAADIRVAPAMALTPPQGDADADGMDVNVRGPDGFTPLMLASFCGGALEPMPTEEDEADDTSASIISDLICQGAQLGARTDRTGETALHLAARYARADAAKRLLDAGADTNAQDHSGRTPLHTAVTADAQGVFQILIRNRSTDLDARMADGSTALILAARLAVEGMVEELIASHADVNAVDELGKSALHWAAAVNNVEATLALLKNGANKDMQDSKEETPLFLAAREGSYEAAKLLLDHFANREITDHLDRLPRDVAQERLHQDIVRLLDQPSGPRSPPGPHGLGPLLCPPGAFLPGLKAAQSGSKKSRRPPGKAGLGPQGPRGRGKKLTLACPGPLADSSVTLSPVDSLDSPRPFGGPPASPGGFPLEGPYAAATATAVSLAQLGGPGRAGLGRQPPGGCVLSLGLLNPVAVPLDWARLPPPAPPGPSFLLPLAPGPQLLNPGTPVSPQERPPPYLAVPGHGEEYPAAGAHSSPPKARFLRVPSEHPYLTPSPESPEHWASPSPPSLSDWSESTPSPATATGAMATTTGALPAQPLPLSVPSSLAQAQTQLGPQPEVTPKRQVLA
Torsin-1A-interacting protein 2 (Homo sapiens), sequence (Q8NFQ8 whole entry, looked up): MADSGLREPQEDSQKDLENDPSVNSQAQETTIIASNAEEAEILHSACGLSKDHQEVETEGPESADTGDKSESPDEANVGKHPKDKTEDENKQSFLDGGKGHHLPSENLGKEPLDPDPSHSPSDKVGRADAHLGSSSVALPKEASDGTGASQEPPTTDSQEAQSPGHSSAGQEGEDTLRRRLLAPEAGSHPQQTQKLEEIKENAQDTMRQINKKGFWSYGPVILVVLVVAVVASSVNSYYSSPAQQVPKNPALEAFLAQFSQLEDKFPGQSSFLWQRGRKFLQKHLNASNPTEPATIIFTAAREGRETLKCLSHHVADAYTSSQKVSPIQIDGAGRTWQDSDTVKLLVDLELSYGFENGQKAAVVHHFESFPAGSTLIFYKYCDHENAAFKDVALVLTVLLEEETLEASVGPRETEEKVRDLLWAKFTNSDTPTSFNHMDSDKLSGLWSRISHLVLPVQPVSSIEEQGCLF

| Compound | composite z-score [1] | z-score [2] | z-score [3] | z-score [4] | composite z-score [5] | z-score [6] | composite z-score [7] | composite z-score [8] | composite z-score [9] | composite z-score [10] |
| --- | --- | --- | --- | --- | --- | --- | --- | --- | --- | --- |
| CN(C)C(=O)[C@]1(Cc2ccccc2CN=[N+]=[N-])N=C(c2ccc(OCCCO)cc2)O[C@@H]1c1ccccc1N=[N+]=[N-] | 1.48 | -1.73 (inactive) | 0.498 (inactive) | 12.9 (active) | 3.43 | -0.0046 (inactive) | 0.0369 | 0.317 | 0.618 | 0.0427 |
| COc1ccc([Si](C)(C)[C@H]2[C@H](CCn3cc([C@H](O)c4ccccc4)nn3)O[C@@]3(C(=O)N(c4ccccc4)c4ccccc43)[C@@H]2C)cc1 | 1.56 | 1.02 (inactive) | 1.11 (inactive) | 1.88 (inactive) | 0.147 | 1.58 (inactive) | -0.166 | 1.1 | 0.802 | -0.187 |
| CN1C(=O)[C@]2(CCS(=O)(=O)c3ccccc3)N=C(c3ccc(OCCCO)cc3)O[C@@H]2c2ccccc21 | 1.54 | 0.921 (inactive) | -0.895 (inactive) | 3.62 (inactive) | 3.41 | -0.532 (inactive) | -0.0271 | 0.804 | 1.12 | -0.168 |
| C=CCNC(=O)[C@H]1[C@@H]2C(=O)O[C@@H](c3ccccc3)[C@@H](c3ccccc3)N2[C@@H](c2ccc(O)cc2)[C@]12C(=O)Nc1ccc(C#CC3=CCCCC3)cc12 | 1.42 | 1.51 (inactive) | 0.614 (inactive) | 1.98 (inactive) | 1.54 | -0.197 (inactive) | 0.384 | 1 | 0.758 | -0.17 |
| O=C1O[C@H](c2ccccc2)[C@H](c2ccccc2)N2[C@H]1[C@@H](C(=O)N1CCN(c3ncccn3)CC1)[C@]1(C(=O)Nc3ccccc31)[C@H]2c1ccc(O)cc1 | 1.51 | 1.92 (inactive) | 0.116 (inactive) | 3.6 (inactive) | 3.06 | 0.913 (inactive) | 0.032 | 0.0775 | 0.305 | -0.0936 |
| CCCCC(=C=CC[C@H](O)c1ccc(OCCO)cc1)C[C@H](O)c1ccccn1 | 1.54 | 0.415 (inactive) | -1.18 (inactive) | -0.539 (inactive) | 1.72 | 0.493 (inactive) | -0.0094 | 0.266 | 0.419 | 0.165 |
| COCCOC(=O)N1C(=O)[C@@]2(c3cc(C#CCC(C(=O)OC)C(=O)OC)ccc31)[C@H](C(=O)N1CCCCCCC1)[C@H]1C(=O)O[C@H](c3ccccc3)[C@H](c3ccccc3)N1[C@@H]2c1ccccc1OCCO | 1.56 | 0.917 (inactive) | -1.08 (inactive) | 3.51 (inactive) | 2.88 | 0.858 (inactive) | 1.82 | 1.82 | 1.14 | 1.06 |
| C#CCN=C(N)N | 0.21 | -0.303 (inactive) | -0.349 (inactive) | -0.247 (inactive) | 0.737 | -0.291 (inactive) | -0.18 | 0.759 | 0.562 | 0.0768 |
| NC(=O)[C@@]1(CCS(=O)(=O)c2ccccc2)COC(c2ccc(OCCCO)cc2)=N1 | -0.617 | -0.0133 (inactive) | -0.213 (inactive) | 0.0084 (inactive) | 1.28 | 0.817 (inactive) | 0.158 | -0.0167 | -0.57 | -0.0826 |
| Cc1c(NC(=O)/C(C#N)=C/c2ccc(Cl)cc2)c(=O)n(-c2ccccc2)n1C | 0.505 | -1.53 (inactive) | -1.57 (inactive) | -0.311 (inactive) | 1.55 | -0.155 (inactive) | -0.0657 | 0.532 | 0.992 | -0.153 |
| COCC(=C=CC[C@@H](O)c1cccc(OCCO)c1)C[C@@H](O)COCc1ccccc1 | 0.881 | -1.56 (inactive) | -1.53 (inactive) | -0.592 (inactive) | 3.81 | 1.36 (inactive) | 0.217 | 0.748 | 0.0417 | 0.19 |
| C=CCC(OC(C)=O)[C@@H]1[C@@H](N(Cc2ccc(-c3cccc(C(F)(F)F)c3)o2)C(=O)c2cccc3ccccc23)c2cc(OCCCO)ccc2N1C(=O)c1ccc2ccccc2n1 (stereo not given in full) | 0.24 | 0.75 (inactive) | 0.835 (inactive) | 0.356 (inactive) | -0.039 | -0.746 (inactive) | -0.0209 | -0.029 | -0.684 | -0.132 |
| Cc1ccc(F)cc1S(=O)(=O)N[C@@H]1CCN(Cc2ccc3[nH]ccc3c2)C1 | 0.556 | -0.765 (inactive) | -2.97 (inactive) | -0.873 (inactive) | 2.31 | -1.76 (inactive) | -0.177 | 0.418 | 0.933 | -0.0512 |
| COC(=O)[C@@]1(Cc2ccccc2)[C@H]2c3cc(C(=O)N4CCCC4)n(Cc4ccc(C(F)(F)F)nc4)c3C[C@H]2CN1C(=O)c1ccccc1 | 1.19 | -0.461 (inactive) | 0.449 (inactive) | 1.98 (inactive) | 3.64 | -0.35 (inactive) | 0.226 | 0.073 | 1.03 | 0.265 |
| CO[C@H]1O[C@H](CO)[C@@H](OC(=O)Nc2ccccc2)[C@@H]2OC(=O)[C@H](Cc3ccccc3)C/C=C/C[C@@H](Cc3ccccc3)C(=O)O[C@@H]12 | 1.55 | -1.03 (inactive) | -0.0378 (inactive) | 1.9 (inactive) | 2.58 | 0.588 (inactive) | -0.104 | 0.107 | 0.702 | 0.0308 |
| C#CCN([C@H](/C=C/C1CC1)[C@@H](O)Cc1ccccc1)[C@@H](Cc1ccccc1)C(=O)OC | 0.447 | -0.345 (inactive) | -0.825 (inactive) | 0.316 (inactive) | 0.126 | 0.598 (inactive) | -0.128 | 0.237 | 0.606 | -0.198 |
| COc1ccc([Si](C)(C)[C@@H]2[C@@H](CCO)O[C@]3(C(=O)N(Cc4ccccc4)c4ccc(N5C(=O)c6ccccc6Oc6ccccc65)cc43)[C@H]2C)cc1 | 0.182 | 1.32 (inactive) | 0.381 (inactive) | 8.27 (active) | 1.21 | 1.13 (inactive) | -0.136 | 0.245 | 0.057 | -0.19 |
| C=CC[C@]1(C(=O)N(C)C)COC(c2ccc(OCCCO)cc2)=N1 | 1.36 | 0.0794 (inactive) | -2.04 (inactive) | -0.95 (inactive) | 2.75 | -1.46 (inactive) | 0.804 | -0.39 | -0.338 | 0.367 |
| O=c1cccc(-c2ccccc2C(F)(F)F)o1 | -0.205 | -0.35 (inactive) | -0.392 (inactive) | 0.591 (inactive) | 1.08 | -0.582 (inactive) | 0.659 | -0.798 | -0.85 | 0.323 |
| CCCC[C@H]1OB(O)C[C@H]2C1=C(C)C[C@H]1C(=O)C=CC(=O)[C@H]12 | 1.24 | 0.111 (inactive) | -15.4 (active) | -0.0407 (inactive) | 1.01 | -0.0396 (inactive) | -0.0916 | 0.782 | 1.04 | -0.071 |
| O=C1O[C@H](c2ccccc2)[C@H](c2ccccc2)N2[C@H]1[C@@H](C(=O)NC[C@H](O)c1ccccc1)[C@]1(C(=O)Nc3ccc(C#CCCO)cc31)[C@H]2c1ccccc1OCCO | 1.54 | 1.14 (inactive) | -2.23 (inactive) | 3.41 (inactive) | 2.22 | 1.19 (inactive) | -0.0499 | 0.795 | 0.325 | -0.139 |
